Results filed as inconclusive are left out. Entries that show only a call come without a potency. Activity calls are given as the source filed them. Calls follow the shape of the dose curve; as a rule, active = well fitted inhibition curve with a large enough effect; inconclusive = small, poorly fitted or top-dose-only effect; inactive = flat fitted curve, though single readings scatter.

Chain of Calcium and integrin-binding protein 1 (Homo sapiens) (Q99828 whole entry, looked up): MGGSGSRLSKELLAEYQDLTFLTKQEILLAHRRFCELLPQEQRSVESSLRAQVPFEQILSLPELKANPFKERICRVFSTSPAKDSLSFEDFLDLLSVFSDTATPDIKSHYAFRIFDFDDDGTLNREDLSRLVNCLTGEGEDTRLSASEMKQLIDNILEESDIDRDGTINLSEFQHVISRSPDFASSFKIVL

The assay concerns the target Calcium and integrin-binding protein 1 (Homo sapiens) (UniProt Q99828). In words: Primary qHTS for Identification of Calcium Integrin Binding Protein 1 (CIB1) Competitor (AID 1508620).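 Also: GST tagged CIB1 binding a fluorescein labelled alphaIIb integrin peptide tracer; top concentration of the series differs between compounds.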 Particulars: CIB1-GST / FITC-alphaIIb peptide fluorescence polarization; series mostly up to 57.7 µM. The procedure, abridged:
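CIB1-GST (1 uM final) and compound incubated 15 min at room temperature before adding FITC-alphaIIb peptide tracer (100 nM final). Competition for binding read by fluorescence polarization (ex 480, em 540) after another 15 min at room temperature.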
Background: qHTS replaces the single test concentration by a dilution series.
`NC(=O)c1cccc2[nH]c(-c3ccc([C@H]4CCCN4)cc3F)nc12`: the Potency result is “inactive”.

As to `CCc1ccc(OCc2ccccc2C(=O)Nc2ccc3nc(C)cc(N)c3c2)cc1`, the Potency result was “inactive”.

For `CO[C@H]1C[C@@H]2CC[C@@H](C)[C@@](O)(O2)C(=O)C(=O)N2CCCC[C@@H]2C(=O)O[C@H]([C@H](C)C[C@@H]2CC[C@H](OP(C)(C)=O)[C@H](OC)C2)CC(=O)[C@H](C)C=C(C)[C@@H](O)[C@@H](OC)C(=O)[C@H](C)C[C@H](C)C=CC=CC=C1C`, the Potency entry is “inactive”.

In the case of `Oc1ccc(C2=Cc3ccc(O)cc3OC2)cc1`, the Potency result is “inactive”.

For `C=C1C(=O)OC2C=C(C)CCC=C(C)CCC12` (centres undefined), the Potency result was “inactive”.

In the case of `Nc1nc(F)nc2c1ncn2[C@@H]1O[C@H](COP(=O)(O)O)[C@@H](O)[C@H]1O`, the Potency result was “inactive”.

Take `COc1cc(O)c2c(c1)C(=O)c1cc(C)cc(O)c1C2=O`: the Potency result is “inactive”.

On to `CC1(C)Cc2c(sc(NC(=S)NC(=O)c3ccccc3)c2C(=O)O)CO1`, for which the Potency result is “inactive”.

As for `CC(=Cc1ccccc1)C=C1SC(=S)N(CC(=O)O)C1=O`, the Potency result is “inactive”.

As for `OC[C@H]1O[C@@H](n2cnc3c2NC=NC[C@@H]3O)C[C@H]1O`, the Potency result was “inactive”.

Take `Nc1ncnc2c1ncn2[C@@H]1O[C@@H](CO)[C@H](O)[C@H]1O`: the Potency entry is “inactive”.

Regarding `CCOc1ccc(Nc2nc(-c3c(C)nc4ccccn34)cs2)cc1`, the Potency entry is “inactive”.

In the case of `CC(=O)O[C@]1(C(C)=O)CC[C@@H]2[C@@H]3C[C@H](C)C4=CC(=O)CC[C@]4(C)[C@H]3CC[C@@]21C`, the Potency entry is “inactive”.

Take `OC[C@H]1O[C@@H](Oc2cc(O)cc(C=Cc3ccc(O)cc3)c2)[C@H](O)[C@@H](O)[C@H]1O`: the Potency entry was “inactive”.

Regarding `Cn1cc(C=C2C(=O)Nc3cccnc32)c2ccccc21`, the Potency entry was “inactive”.

`CO[C@H]1C=CO[C@@]2(C)Oc3c(C)c(O)c4c(O)c(c5c(c4c3C2=O)NC2(CCN(CC(C)C)CC2)N=5)=NC(=O)C(C)=CC=C[C@H](C)[C@H](O)[C@@H](C)[C@@H](O)[C@@H](C)[C@H](OC(C)=O)[C@H]1C`: the Potency result is “inactive”.

`CCS(=O)(=O)N1CC(CC#N)(n2cc(-c3ncnc4[nH]ccc34)cn2)C1`: the Potency entry is “inactive”.

Regarding `CCOC(=O)O[C@]1(C(=O)OCCl)CC[C@@H]2[C@H]3CCC4=CC(=O)C=C[C@]4(C)[C@@H]3[C@@H](O)C[C@@]21C`, the Potency entry was “inactive”.

Take `NC1=N[C@@]2(c3cc(NC(=O)c4ccc(F)cn4)ccc3F)COC[C@@H]2CS1`: the Potency entry is “inactive”.

Consider `CC(C)C(=O)Oc1ccc(CO)cc1[C@H](CCN(C(C)C)C(C)C)c1ccccc1`, for which the Potency result was “inactive”.

`CCOC1OC(=O)C[C@H]1NC(=O)[C@@H]1CCCN1C(=O)[C@@H](NC(=O)c1ccc(N)c(Cl)c1)C(C)(C)C` (some centres undefined): the Potency entry is “inactive”.

With `O=C1NC(=O)C(=Cc2ccc3c(c2)OC(F)(F)O3)S1`, the Potency result is “inactive”.

As to `CC(C)n1nc(-c2ccc3oc(N)nc3c2)c2c(N)ncnc21`, the Potency entry is “inactive”.

Consider `CCN(CC)CCOc1ccc(C(=C(Cl)c2ccccc2)c2ccccc2)cc1`, for which the Potency result was “inactive”.

As for `O=C(OCC#CCSc1nnc(-c2cccc3ccccc23)o1)c1cc2ccccc2s1`, the Potency result is “inactive”.

On to `CC(C)(Cc1ccc2ccccc2c1)NC[C@@H](O)COc1cccc(Cl)c1C#N`, for which the Potency result was “inactive”.

On to `CNC(=O)c1ccccc1Sc1ccc2c(C=Cc3ccccn3)n[nH]c2c1`, for which the Potency result is “inactive”.

`CC(C)C(=O)Nc1ncc(-c2cc(C(F)F)nn2-c2c(Cl)cccc2Cl)s1`: the Potency entry is “inactive”.

Turning to `O=C(O)C=Cc1ccc(O)c(O)c1`, the Potency entry is “inactive”.

Turning to `COc1cc2ncnc(-n3nc(-c4ccccn4)nc3N)c2cc1OC`, the Potency result is “inactive”.

Consider `COc1ccc2c3c1OC1C[C@@H](O)C=C[C@@]31CCN(C)C2` (some centres undefined), for which the Potency entry was “inactive”.

For the molecule `CC=CCC=CCCC(=O)[C@H]1O[C@@H]1C(N)=O`, the Potency entry is “inactive”.

For the molecule `CO[C@H]1C=CC=C(C)C(=O)NC2=CC(=O)C(NCCN(C)C)=C(C[C@@H](C)C[C@H](OC)[C@@H](O)[C@@H](C)C=C(C)[C@@H]1OC(N)=O)C2=O`, the Potency entry was “inactive”.

In the case of `O=c1c(O)c(-c2ccc(O)cc2)oc2cc(O)cc(O)c12`, the Potency result was “inactive”.

With `CC[C@H]1OC(=O)[C@H](C)[C@@H](O[C@H]2C[C@@](C)(OC)[C@@H](O)[C@H](C)O2)[C@H](C)[C@@H](O[C@@H]2O[C@H](C)C[C@H](N(C)C)[C@@H]2O)[C@](C)(O)C[C@@H](C)CN(C)[C@H](C)[C@@H](O)[C@]1(C)O`, the Potency result is “inactive”.

For `C[N+]1(C)[C@@H]2CC(OC(=O)[C@H](CO)c3ccccc3)C[C@H]1[C@H]1O[C@@H]12` (some centres undefined), the Potency entry is “inactive”.

Regarding `O=c1ccn([C@@H]2O[C@H](CO)[C@H](O)[C@H]2O)c(=O)[nH]1`, the Potency result was “inactive”.

Turning to `COc1ccc2c(Oc3ccc(NC(=O)c4c(C)n(CC(C)(C)O)n(-c5ccccc5)c4=O)cc3F)ccnc2c1`, the Potency entry was “inactive”.

Regarding `CO[C@H]1C[C@@H]2CC[C@@H](C)[C@@](O)(O2)C(=O)C(=O)N2CCCC[C@@H]2C(=O)O[C@H]([C@@H](C)C[C@@H]2CC[C@H](O)[C@H](OC)C2)CC(=O)[C@H](C)C=C(C)[C@@H](O)[C@@H](OC)C(=O)[C@H](C)C[C@H](C)C=CC=CC=C1C`, the Potency entry was “inactive”.

For the origin of these results see PubChem BioAssay (NCATS).
